RecA splice inh – inhibitors of M. tuberculosis RecA intein splicing. inhibition, % (no concentration beside the values). actives 0.75% (n = 290,000). cell-free RecA intein splicing, fluorescence; in the data active = inhibition above about 30%;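 note: 0% = vehicle wells and 100% = reference inhibitor control wells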
Target sequence (P9WHJ3 whole entry, looked up, canonical isoform): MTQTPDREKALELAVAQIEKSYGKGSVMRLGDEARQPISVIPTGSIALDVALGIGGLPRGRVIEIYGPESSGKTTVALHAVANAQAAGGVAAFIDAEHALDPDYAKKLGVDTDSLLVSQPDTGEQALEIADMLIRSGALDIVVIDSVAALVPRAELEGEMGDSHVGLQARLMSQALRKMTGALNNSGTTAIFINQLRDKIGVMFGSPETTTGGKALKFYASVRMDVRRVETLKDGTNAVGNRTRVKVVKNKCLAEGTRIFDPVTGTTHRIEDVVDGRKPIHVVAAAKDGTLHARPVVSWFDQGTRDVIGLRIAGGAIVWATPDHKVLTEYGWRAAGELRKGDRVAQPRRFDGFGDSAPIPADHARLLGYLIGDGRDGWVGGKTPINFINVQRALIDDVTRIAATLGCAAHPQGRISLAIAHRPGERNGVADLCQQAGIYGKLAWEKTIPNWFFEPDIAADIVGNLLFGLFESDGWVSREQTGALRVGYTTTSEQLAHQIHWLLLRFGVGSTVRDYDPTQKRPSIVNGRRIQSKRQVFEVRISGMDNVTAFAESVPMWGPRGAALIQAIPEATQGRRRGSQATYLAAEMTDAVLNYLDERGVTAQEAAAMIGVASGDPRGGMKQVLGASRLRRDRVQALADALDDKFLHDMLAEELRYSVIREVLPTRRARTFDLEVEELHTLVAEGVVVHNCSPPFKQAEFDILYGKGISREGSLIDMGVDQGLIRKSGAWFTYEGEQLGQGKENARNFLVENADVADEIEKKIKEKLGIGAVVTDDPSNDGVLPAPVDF
Rv3671c inh – inhibitors of M. tuberculosis serine protease Rv3671c | P9WHR9 | inhibition, % at 5.96 µM | actives 0.048% (n = 320,000); in the data active = inhibition above about 38%;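 note: extracellular domain of Rv3671c used as enzyme; 0% = enzyme with DMSO and 100% = no enzyme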
Mtb bLac sens – beta-lactam sensitization of Mtb H37Rv | M. tuberculosis H37Rv growth with meropenem, percent inhibition | AID 434955 | inhibition, % at 25 µM | actives 0.27% (n = 330,000); call rule not given here;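 note: growth measured after seven days incubation then overnight dye step; 0% = bacteria only wells and 100% = bacteria with antibiotic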
GDH-TPI counter – inhibits GDH-TPI coupling enzymes, artifact for Mtb FBA screen. GDH-TPI coupled enzyme counterscreen, NADH absorbance. inhibition, % at 4.8 µM. actives 1.2% (n = 360,000); in the data active = inhibition above about 30%;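 note: 0% = DMSO wells and 100% = wells lacking the enzyme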
FBA Mtb inh – inhibitors of M. tuberculosis fructose-bisphosphate aldolase; purified M. tuberculosis FBA, fluorescence read-out; inhibition, % at 1 µM; actives 2.3% (n = 360,000); in the data active = inhibition above about 27%;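 note: 0% = vehicle and 100% = reference inhibitor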
UGM FP inh – inhibitors of M. tuberculosis UDP-galactopyranose mutase; AID 504406; inhibition, % at 10 µM; actives 0.06% (n = 320,000); P9WIQ1; purified UGM, fluorescence polarization probe displacement; in the data active = inhibition above about 10%, passing the limit was not always enough
Numbers without * were called inactive. Hits are enriched below; roughly 4% of the tested compounds scored in any of these assays.

Results for CSc1ccc(-c2cc(=O)c3ccccc3o2)cc1 ?
RecA splice inh: -24.8; Rv3671c inh: -8.2; Mtb bLac sens: 70.3; GDH-TPI counter: 45.4*; FBA Mtb inh: active; UGM FP inh: 2.1

What do the screens show for `COc1cccc(NC(=O)Cc2nnc(SCCOc3ccccc3)n2C)c1`?
RecA splice inh: 4.8; Rv3671c inh: 1.1; Mtb bLac sens: -4.3; GDH-TPI counter: 10.0; FBA Mtb inh: 1.7; UGM FP inh: -2.9

What do the screens show for `CCc1cc(=O)oc2c3c(cc(OCC(=O)NCc4ccncc4)c12)OC(C)(C)CC3`?
Rv3671c inh: 6.7; Mtb bLac sens: -6.9; GDH-TPI counter: 15.7; FBA Mtb inh: active; UGM FP inh: -0.8

What do the screens show for `COc1ccccc1[C@H]1C(c2ccccc2)=NN(c2ccccc2)[C@@H]1CO`?
GDH-TPI counter: 5.2; FBA Mtb inh: 79.2*

How did Fc1cccc(Cc2c(-c3cccc(Cl)c3)nc3c4ccccc4ccn23)c1 do in these assays?
FBA Mtb inh: 5.9

What do the screens show for `CC(C)(C)N1C(=O)NC(=O)/C(=C\c2ccc3c(c2)CCN3CCCCl)C1=O`?
RecA splice inh: 1.9; Rv3671c inh: 0.5; Mtb bLac sens: 19.8; GDH-TPI counter: 32.4*; FBA Mtb inh: 1.0; UGM FP inh: 2.3

How did N=c1c(C(=O)NCC2CCCO2)cc2c(=O)n3ccccc3nc2n1C1CCCCC1 (stereo unspecified) do in these assays?
RecA splice inh: inactive; Rv3671c inh: -2.1; Mtb bLac sens: 6.1; GDH-TPI counter: 0.7; FBA Mtb inh: active; UGM FP inh: 1.1

How did CC(NC(=O)C1=CC=CN2CCS(=O)(=O)N=C12)c1ccc(Cl)c(Cl)c1 (stereo unspecified) do in these assays?
Rv3671c inh: 0.5; Mtb bLac sens: -0.8; GDH-TPI counter: 17.5; FBA Mtb inh: 15.9; UGM FP inh: 0.0

How did Cc1nn(C)c(C)c1CN(C(=O)C1CCC(=O)N(C2CCCCCC2)C1)C(C)C (stereo unspecified) do in these assays?
RecA splice inh: -7.7; Rv3671c inh: -4.4; Mtb bLac sens: -6.3; GDH-TPI counter: 3.4; FBA Mtb inh: 1.0; UGM FP inh: -2.7

What do the screens show for `COCOCCn1cc(CN2CCS(=O)(=O)N(Cc3ccc(-c4ccc(Cl)nc4)cc3)C(C)C2=O)nn1` (stereo unspecified)?
GDH-TPI counter: 4.7; FBA Mtb inh: 0.5

How did COCCNC(=O)c1c(N)n(-c2cccc(C)c2)c2nc3ccccc3nc12 do in these assays?
RecA splice inh: -406.1; Rv3671c inh: -5.8; Mtb bLac sens: 13.4; GDH-TPI counter: -0.9; FBA Mtb inh: 182.6*; UGM FP inh: -1.7

What do the screens show for `CSc1nccc(NC(=O)c2cccc(Br)c2)n1`?
RecA splice inh: 2.1; Rv3671c inh: -7.1; Mtb bLac sens: 1.3; GDH-TPI counter: 3.2; FBA Mtb inh: 1.0; UGM FP inh: -0.7

Results for Cn1nc(C(=O)NNC(=O)C(CCC(N)=O)NS(=O)(=O)c2ccc(Cl)cc2)c2ccccc2c1=O (stereo unspecified) ?
Rv3671c inh: -2.8; Mtb bLac sens: -5.1; GDH-TPI counter: -2.5; FBA Mtb inh: 1.5; UGM FP inh: 0.8

Results for O=C(N=C1SC2CS(=O)(=O)CC2N1CCc1ccc(F)cc1)C1CCCCC1 (stereo unspecified) ?
RecA splice inh: 16.4; Rv3671c inh: -4.8; Mtb bLac sens: inconclusive; GDH-TPI counter: 12.6; FBA Mtb inh: -1.5; UGM FP inh: -0.4

What do the screens show for `CCCCn1c(N)c(N(CCOC)C(=O)COC(=O)c2ccccc2NCCO)c(=O)[nH]c1=O`?
GDH-TPI counter: 11.8; FBA Mtb inh: 124.4*

What do the screens show for `O=C(CCNS(=O)(=O)c1ccc2ccccc2c1)NCCOc1ccccc1`?
GDH-TPI counter: 1.0; FBA Mtb inh: -0.9

Results for NS(=O)(=O)c1ccc(N/N=C/c2ccc(C(=O)O)cc2)c([N+](=O)[O-])c1 ?
RecA splice inh: 0.7; Rv3671c inh: -1.3; Mtb bLac sens: -3.8; GDH-TPI counter: 66.7*; FBA Mtb inh: -19.7; UGM FP inh: 1.3

How did O=C(OCCN1C(=O)c2cccc3c(N4CCOCC4)ccc(c23)C1=O)c1ccc(Cl)cc1Cl do in these assays?
RecA splice inh: -58.1; Rv3671c inh: -33.0; Mtb bLac sens: 83.7; GDH-TPI counter: -0.7; FBA Mtb inh: -3.9; UGM FP inh: 22.9*

Results for OCCNC(=S)Nc1ccc2nsnc2c1 ?
RecA splice inh: 45.9*; Rv3671c inh: -72.7; Mtb bLac sens: -3.1; GDH-TPI counter: 4.1; FBA Mtb inh: 2.9; UGM FP inh: -0.8

Results for COc1cc2ccccc2cc1C(=O)Nc1ccc(C)cn1 ?
RecA splice inh: 0.5; Rv3671c inh: -15.4; Mtb bLac sens: 26.2; GDH-TPI counter: 6.2; FBA Mtb inh: 2.8; UGM FP inh: 0.0

How did COc1ccc(Cl)cc1-n1c(N)c(C(N)=O)sc1=S do in these assays?
RecA splice inh: 1.0; Rv3671c inh: 0.4; Mtb bLac sens: 16.2; GDH-TPI counter: 37.1*; FBA Mtb inh: 0.7; UGM FP inh: 0.8

What do the screens show for `CCC1Oc2ccc(C)cc2N(CC(=O)NCCCN2CCOCC2)C1=O` (stereo unspecified)?
RecA splice inh: -0.9; Rv3671c inh: -4.0; Mtb bLac sens: -2.2; GDH-TPI counter: -6.1; FBA Mtb inh: 0.0; UGM FP inh: -2.5

Results for COc1ccc(C(=O)N/C(N)=N/c2nc3ccccc3o2)cc1 ?
RecA splice inh: 2.5; Rv3671c inh: -2.1; Mtb bLac sens: 67.7; GDH-TPI counter: 9.3; FBA Mtb inh: 7.7; UGM FP inh: 0.8

What do the screens show for `O=C(Nc1ccc(S(=O)(=O)N2CCOCC2)cc1)c1c(F)cccc1F`?
RecA splice inh: -4.3; Rv3671c inh: -4.2; Mtb bLac sens: 9.8; GDH-TPI counter: -12.8; FBA Mtb inh: -1.2; UGM FP inh: 1.4

What do the screens show for `Cc1ccc(C(=O)NCC(c2ccc(F)cc2)N2CCOCC2)cc1` (stereo unspecified)?
RecA splice inh: -0.9; Rv3671c inh: -21.6; Mtb bLac sens: -7.6; GDH-TPI counter: -13.9; FBA Mtb inh: -1.6; UGM FP inh: 0.2

Results for O=C(NCCN1CCN(c2ccc([N+](=O)[O-])cc2)CC1)NCc1ccccc1 ?
RecA splice inh: -1.9; Rv3671c inh: -14.2; Mtb bLac sens: 1.1; GDH-TPI counter: 27.9; FBA Mtb inh: -2.2; UGM FP inh: 1.1

Results for Cc1nn2c(c1-c1ccccc1)NC1=C(C(=O)CCC1)C2c1ccccc1 (stereo unspecified) ?
RecA splice inh: 0.4; Rv3671c inh: -4.8; Mtb bLac sens: 19.9; GDH-TPI counter: 32.6*; FBA Mtb inh: 115.4*; UGM FP inh: -0.4

How did O=C1c2ccccc2NC(c2ccc(O)c(O)c2)N1c1ccccc1Cl (stereo unspecified) do in these assays?
RecA splice inh: -4.2; Rv3671c inh: -2.9; Mtb bLac sens: 0.0; GDH-TPI counter: 40.6*; FBA Mtb inh: 6.0; UGM FP inh: 1.1

What do the screens show for `O=S(=O)(N/N=C\C=C\c1ccccc1)c1ccc(Br)cc1`?
RecA splice inh: -2.4; Rv3671c inh: 3.0; Mtb bLac sens: 0.0; GDH-TPI counter: 38.8*; FBA Mtb inh: -2.5; UGM FP inh: -0.2

Bioassay records: PubChem BioAssay, several laboratories
